# In all, about 39,000 sequences were measured (“fluorescence intensity (a.u.)”: median about 4,300, highest 2% from about 39,000 on). The entries come from a sample that favours the highest values as a whole.
# Target: T1, OsSMF1 (Oryza sativa, UniProt Q6ZLB0 1-436)
# T1 sequence: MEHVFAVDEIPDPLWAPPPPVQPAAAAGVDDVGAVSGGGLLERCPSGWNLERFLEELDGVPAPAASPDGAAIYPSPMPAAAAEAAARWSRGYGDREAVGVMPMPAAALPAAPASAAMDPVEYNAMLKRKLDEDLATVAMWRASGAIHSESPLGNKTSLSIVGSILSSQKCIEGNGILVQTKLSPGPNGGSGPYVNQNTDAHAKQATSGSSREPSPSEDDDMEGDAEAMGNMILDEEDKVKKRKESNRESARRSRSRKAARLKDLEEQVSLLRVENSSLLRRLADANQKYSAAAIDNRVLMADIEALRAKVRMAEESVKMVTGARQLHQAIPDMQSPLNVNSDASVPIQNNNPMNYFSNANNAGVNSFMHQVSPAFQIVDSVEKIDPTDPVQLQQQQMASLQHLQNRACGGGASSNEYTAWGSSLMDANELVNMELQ
# Assay: protein-binding microarray (RPBM); PBS, 2% BSA, 51.3 ng/ul salmon testes DNA, 50 uM zinc acetate, 200 nM TF, 25 C, 1 h; high values mean tight binding
# Settings: protein: recombinant; tags: N-terminal polyhistidine and DsRed monomer fusion (pET32a); chain copies: 2; label: CyDye5-dUTP incorporated in the synthesized complementary strand; 3' TTTTT single-stranded linker to array surface; dsDNA, one strand shown
# How it was run: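 Ni–NTA purification followed expression in E. coli BL21-CodonPlus of transcription factors fused N-terminally to a polyhistidine tag and DsRed. At 200 nM in PBS with 2% BSA, salmon testes DNA and 50 µM zinc acetate, the protein was incubated for 1 h at 25 °C with a custom Agilent array that had been primer-extended with Cy5-dUTP and blocked with 2% BSA. After washing, the array was read on an Axon 4000B scanner. The binding signal is per-feature fluorescence intensity in arbitrary units.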
row,Sequence,binding signal
1,GATCATGAGCTCCACGGCGGCCAACGTGGCGGCGCCGACGCGGAGTCACCTAGTGCAG,8640 fluorescence intensity (a.u.)
2,CGGATTCTCGTCGGCTTCGGCGACCGGAAGAGGAGAGGAGCGGAGTCACCTAGTGCAG,3230 fluorescence intensity (a.u.)
3,CCGCGCTCACCTGCCGGGCGTGGCGCGCCGCGGTGGCCTCCGGAGTCACCTAGTGCAG,3140 fluorescence intensity (a.u.)
4,GTCGTGTCGGCTGCCGATTACACTATCGGCAGTGCAGCCGCGGAGTCACCTAGTGCAG,4270 fluorescence intensity (a.u.)
5,CTCACTCGCTTGCGCTTCACCTCGCGGCATCGACTTCCTACGGAGTCACCTAGTGCAG,3630 fluorescence intensity (a.u.)
6,GATTCTTCTATGTGGCATGAGGTAACCCTGGGTCGGCTTGCGGAGTCACCTAGTGCAG,4110 fluorescence intensity (a.u.)
7,TTTCTAATTCGTCATTCACCTCTCTCCTCCATCTCTACCCCGGAGTCACCTAGTGCAG,3520 fluorescence intensity (a.u.)
8,TCCAGATCAAATCCGACGGCCCAGGATACGCCACGTCACCCGGAGTCACCTAGTGCAG,46700 fluorescence intensity (a.u.)
9,GCGCATTGGCGAGGACTGCGACTATCTGGGAAGCGTGAAGCGGAGTCACCTAGTGCAG,51500 fluorescence intensity (a.u.)
10,TTGACCGCTTGACGCGGAGCTCCCCGCCGGCCTCCTCCCCCGGAGTCACCTAGTGCAG,4540 fluorescence intensity (a.u.)
11,CATTCAACGCTCGCGTGCGTGCAGTGCCGTGTGTGGACCGCGGAGTCACCTAGTGCAG,54900 fluorescence intensity (a.u.)
12,TTGTATAACTATGTGTATATGTGTATGGTTATTAAGCAAACGGAGTCACCTAGTGCAG,10500 fluorescence intensity (a.u.)
13,CACCACCACCACGACGCCAACGTCAACGGCGAGGACCAAGCGGAGTCACCTAGTGCAG,3270 fluorescence intensity (a.u.)
14,GTAGGCGCCACGTGGCGCCACGTCAGCAAAACCGCCTCCTCGGAGTCACCTAGTGCAG,24000 fluorescence intensity (a.u.)
15,ATCCAATCTGAGCCGTCCGCTGTACACCGTAGATCTATATCGGAGTCACCTAGTGCAG,3450 fluorescence intensity (a.u.)
16,CTCCGTGAGCCCTTCCTCCTCCGCTCCTCTCCTTTCCGCCCGGAGTCACCTAGTGCAG,15600 fluorescence intensity (a.u.)
17,GGATAAGTGCCCCTACCAATAGGTGGACCCTTGTCACTGGCGGAGTCACCTAGTGCAG,19300 fluorescence intensity (a.u.)
18,TCCCGCCAAATCACCGATCCGCGCCTCACGCCACGTCAACCGGAGTCACCTAGTGCAG,16000 fluorescence intensity (a.u.)
19,CGGCATTGACCTGGTCTTTGTTCCACGTGGCGCTTAGGTGCGGAGTCACCTAGTGCAG,8840 fluorescence intensity (a.u.)
20,ACCTGGTAACTGAACACAGGATGGAAACTCTGAATAATGACGGAGTCACCTAGTGCAG,3250 fluorescence intensity (a.u.)
21,TCGGCGGTCGTGGAGGTGGTGGCAGGCGGTCGTGGCGGAGCGGAGTCACCTAGTGCAG,3990 fluorescence intensity (a.u.)
22,GTTCGGTTTCGCGGTCAAGCGCGTGACGTGAGGTCGCCCACGGAGTCACCTAGTGCAG,5720 fluorescence intensity (a.u.)

row,Sequence,binding signal
1,GAATTGCCACGTAAGCACCACGTCAGTGCCATGTCAGATGCGGAGTCACCTAGTGCAG,52400 fluorescence intensity (a.u.)
2,TCTTACAGCGCGCGTGTTCGTTCGAACGATTCTCTTCTTCCGGAGTCACCTAGTGCAG,51900 fluorescence intensity (a.u.)
3,TTCTTTCGTTAGTTCACCAAAGATGGGCATTTTACTAAGACGGAGTCACCTAGTGCAG,65000 fluorescence intensity (a.u.)
4,GACTGTACACATGAAGGAACATATGTGCTGAAATACTGTACGGAGTCACCTAGTGCAG,26100 fluorescence intensity (a.u.)
5,GCGGAGGCCGCCGGCTGACGTGGCTCCCAACGGCCGGGAGCGGAGTCACCTAGTGCAG,21200 fluorescence intensity (a.u.)
6,AAATGTTATGAGTACGATGACACATTAAAACACAGTCATTCGGAGTCACCTAGTGCAG,4650 fluorescence intensity (a.u.)
7,AATCAAACTTTCAATTTTAGCGTGAACTAAACACACCCTTCGGAGTCACCTAGTGCAG,3680 fluorescence intensity (a.u.)
8,TATGACATGTGGGCCAACTGCCAAGCAGCCTTACTTGACGCGGAGTCACCTAGTGCAG,3360 fluorescence intensity (a.u.)
9,AATGGGGCTATAGGTAATTATGCTTAGAAGTCCGGTTCATCGGAGTCACCTAGTGCAG,5130 fluorescence intensity (a.u.)
10,CTTCACCGGCGGCGAGGAGCACGTCACCGGCGGCGAGCACCGGAGTCACCTAGTGCAG,4120 fluorescence intensity (a.u.)
11,GAGAAATGACGACACATCCTCTCGAGTGATCAGGATCCGTCGGAGTCACCTAGTGCAG,3590 fluorescence intensity (a.u.)
12,AGAAAAGGAGGAAAAGAATTTCCCTGGGATTTAAAATATTCGGAGTCACCTAGTGCAG,26300 fluorescence intensity (a.u.)
13,AGCGGTTTCGCTGACGTGGCGGTTAGGTGGCATTTGAATTCGGAGTCACCTAGTGCAG,23800 fluorescence intensity (a.u.)
14,TTCTTCCCTTCACATAGGAATTGGATGATGTGGAGACTTTCGGAGTCACCTAGTGCAG,7630 fluorescence intensity (a.u.)
15,AGGTTCGCAGTTCCACGCATCCCACCATCACCACACCACGCGGAGTCACCTAGTGCAG,5160 fluorescence intensity (a.u.)
16,ACACGTGGGTCCACGTAGGCGACACGTCAATGCCACGTCACGGAGTCACCTAGTGCAG,55900 fluorescence intensity (a.u.)
17,AATTCCTCTCTCTCTCTCCCCTCCCATGGCGTCACTGTCGCGGAGTCACCTAGTGCAG,6120 fluorescence intensity (a.u.)
18,GGGCTCATCTTCACCGTTGTCATTCAGTTATTCACATAAGCGGAGTCACCTAGTGCAG,3360 fluorescence intensity (a.u.)
19,GCCAACGAGGTCGCGTTCGACAAGGTGAAGGACGCCGGCGCGGAGTCACCTAGTGCAG,39600 fluorescence intensity (a.u.)
20,TGCGAGGTGGTGGTGATTGCTTCGTCGGCTGTTGATTTCTCGGAGTCACCTAGTGCAG,3300 fluorescence intensity (a.u.)
21,AACTCCTCGCCACCACGCCGCTTTATTCTCTAAGAACCCCCGGAGTCACCTAGTGCAG,40700 fluorescence intensity (a.u.)

# — publication PMC7819943, “Rice protein-binding microarrays: a tool to detect cis-acting elements near promoter regions in rice”
